# Only a selection was taken, and hits are over-represented in it overall.
# D1 mod – allosteric modulators of human D1 dopamine receptor | P21728 | 58,000 compounds, 5.9% hits | AID 641 | HEK293 D1, CRE-luciferase, dopamine EC30 potentiation; actives deviate in either direction | B-score at 10 µM;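 active = luminescence count or its row- and column-corrected plate score outside the 99.7% band of the plate's sample wells, on either side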
# DAT uptake mod – modulates human dopamine transporter uptake under cocaine. 110,000 compounds, 1.3% hits. Q01959. LLC-PK1 hDAT cells, [14C]-dopamine uptake with cocaine IC80; actives deviate in either direction. B-score at 10 µM. AID 449768;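 active = Z score or B-score, a plate-position-corrected score, falls beyond the plate's 99.7% confidence bounds, in either direction; inactive = both scores lie inside the 99.7% bounds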;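 also: scored against the spread of the other compound wells on the same plate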
# ROCK2 inh – blocks human Rho kinase 2 activity | 60,000 compounds, 0.35% hits | purified ROCK2, Kinase-Glo ATP depletion luminescence | O75116 | inhibition, % at 6 µM;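 active = inhibition above the screen-wide mean inhibition plus 3 SD, cut at about 18% in these data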;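 also: plate controls were DMSO wells for no effect and Y-27632 control wells after no-enzyme background subtraction for full effect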
# PKA inh – inhibitors of human protein kinase A. PKA Kemptide phosphorylation, Kinase-Glo ATP luminescence. inhibition, % at 6 µM. 65,000 compounds, 0.1% hits. AID 524;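 active = inhibition above the screen-wide mean inhibition plus 3 SD, cut at about 21% in these data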
# D1 mod confirm – confirmation of human D1 dopamine receptor allosteric modulators. shares compounds with D1 mod. HEK293 D1 CRE-luciferase, dopamine EC30 potentiation; active compounds read high. luminescence at 10 µM. 2,200 compounds, 88% hits;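 active = luminescence in either of two replicates above the same-plate mean plus 3 SD of the low-dose dopamine control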
# D1 no dopamine – D1 (human) signaling in absence of dopamine. shares compounds with D1 mod. HEK293 D1 CRE-luciferase, luminescence, no dopamine; active compounds read high. luminescence at 10 µM. 1,900 compounds, 0.8% hits. AID 646; in the data active = luminescence above about 3900
# Isoprot counter – counter-screen for D1 modulators: isoproterenol response in HEK293 cells. shares compounds with D1 mod. HEK293 D1 CRE-luciferase, isoproterenol EC30 counter-screen. calls only at 10 µM. 2,200 compounds, 63% hits. AID 647;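 active = luminescence in either replicate above plate mean of wells with a partly effective reference agonist dose plus 3 SD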;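 also: isoproterenol raises cAMP through native beta-adrenoceptor Gs so signal bypasses D1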
# Starred values were filed as active, the others as inactive; i = inactive; . = no result shown; + = active, no number.
SMILES,D1 mod,DAT uptake mod,ROCK2 inh,PKA inh,D1 mod confirm,D1 no dopamine,Isoprot counter
Cc1cc2n(n1)C(c1ccc3c(c1)OCO3)Nc1ccccc1-2 (stereo not given),11*,-0.36,-6,-10,17556*,.,+
Cc1oc(-c2cccc(Cl)c2)nc1CN1CCC(C(=O)NCc2ccco2)CC1,0.4,-1.4,-1,6,.,.,.
CCc1ccc2oc(=O)cc(CN3CCC(C)CC3)c2c1,5.9*,0.023,3,-1,10276*,1600,+
Nc1nc(Nc2cccc(C(F)(F)F)c2)nc(C(F)(F)F)n1,8*,-0.31,8,7,15108*,1664,+
CCSc1oc(-c2ccco2)nc1S(=O)(=O)c1ccccc1,3*,0.29,.,0,24204*,1844,+
CCCc1cc(Nc2cccc(OC)c2)n2ncnc2n1,5.2*,-0.48,1,8,10608*,.,+
COc1cc(-c2nc(-c3ccc(C)nc3OC)no2)cc(OC)c1OC,-0.12,.,-5,1,.,.,.
O=C(c1ccccc1)N(Cc1ccccc1)c1ccccn1,5.8*,-0.6,6,8,9876*,.,i
CCC1=C(OC(=O)N(CC)CC)N2C(=O)OC(=NCCOC)[C@]2(Cc2ccccc2)[C@H]2C1=CC[C@H]1C(=O)N(C)C(=O)[C@H]12,.,-0.22,.,.,.,.,.
CCOc1ccc(C2=Nn3c(nnc3-c3ccccc3OC)SC2)cc1,28*,0.25,5,5,21740*,.,+
COc1cc(CCCN2C(N)=NC[C@H]2Cc2ccc(O)cc2)cc(OC)c1OC,.,0.19,.,.,.,.,.
CCOC(=O)C(=O)Nc1ccc(F)cc1,.,-1.3,.,.,.,.,.
